Reference: PubChem BioAssay (NCI)
This is part of a sample that, as a whole, favours compounds with a hit. Of some 83,000 tested, about 20% had one in any assay.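 Step 1: grow cells in 96-well plates. Step 2: add test compound at a single concentration. Step 3: incubate 48 h. Step 4: record percent growth.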 Values without a mark were called inactive. Activity calls are given as the source filed them. Rule for the calls: active = growth percent below 10; inactive = the rest.

System: ACHN renal
Experiment: NCI-60 one-dose screen, 48 h (100 = growth as untreated, 0 = no growth, -100 = all killed)
Conditions: 10 µM unless noted

**Q.** How did the growth turn out when `COc1ccc(C2CC(c3ccc(Nc4ccnc5cc(Cl)ccc45)cc3)=NN2c2ccccc2)cc1` (centres undefined) was run?
**A.** 97.2%

**Q.** For `CCCCc1n(Cc2ccc3ccccc3n2)cc[n+]1Cc1ccc2ccccc2n1`, which growth is on record?
**A.** 96.1%

**Q.** `O=C(/C=C/c1cn(-c2ccccc2)nc1-c1cccc(Nc2ccnc3cc(Cl)ccc23)c1)c1ccc2c(c1)OCO2` was tested. Which growth did it give?
**A.** 105%

**Q.** For `NC(=O)c1noc(C(=O)c2ccccc2)c1N`, which growth is on record?
**A.** 99.6%

**Q.** With `COc1ccc(/C=C(/C(=O)N2CCN(c3ccccc3)CC2)c2cc(OC)c(OC)c(OC)c2)cc1O` as the compound, how does the growth read?
**A.** 33.1%

**Q.** How did the growth turn out when `Fc1ccc(-c2ccnc3nc(-c4ccncc4)nn23)cc1` was run?
**A.** 104%

**Q.** For `O=C1CC2(O)CSc3nc(=O)cc(n32)N1` (centres undefined), which growth is on record?
**A.** 101%

**Q.** With `CCOC(=O)C1=C(C)NC(SCc2nnc(-c3ccc(Cl)cc3)o2)=NC1c1ccc(Br)cc1` (centres undefined) as the compound, how does the growth read?
**A.** 69.7%

**Q.** With `CN(C)CCOc1nc2c3cccnc3cc(-c3cccc(Cl)c3)c2c2ncccc12` as the compound, how does the growth read?
**A.** 6.48% (active)

**Q.** How did the growth turn out when `Nc1ncnc2c1N=C(c1ccc(F)cc1)CC(c1sc(Cl)nc1Cl)N2` (centres undefined) was run?
**A.** 95.5%

**Q.** Which growth does the source give for `O=C1/C(=C\c2cccn2Cc2ccc(Cl)cc2)c2ccccc2N1c1c(Cl)cccc1Cl` here?
**A.** 65.7%

**Q.** For `CCOC(CN1CCN(CC(C)C(=O)c2ccccc2)CC1)c1ccccc1` (centres undefined), which growth is on record?
**A.** 106%

**Q.** `COc1ccc(/C(=C\c2cc(OC)c(OC)c(OC)c2)C(=O)N2CCNCC2)cc1` was tested. Which growth did it give?
**A.** 98%

**Q.** Which growth does the source give for `COc1ccc2[nH]c(C(=O)OCc3ccc4cccc(O)c4n3)cc2c1` here?
**A.** -98.4% (active)

**Q.** Which growth does the source give for `O=C(CCc1nc2sc3c(c2c(=O)[nH]1)CCC3)NCc1cn(-c2ccccc2)nc1-c1ccccc1` here?
**A.** 81.1%

**Q.** `COc1ccc(-c2nc(-c3ccccc3OCc3ccccc3OC)nc(C)c2C(C)=O)cc1` was tested. Which growth did it give?
**A.** 87%

**Q.** For `[Ag].[Ag].[NH-]S(=O)(=O)c1ccc(N=Nc2cc(N=Nc3ccc(S([NH-])(=O)=O)cc3)c3c(NC(=O)C(Cl)Cl)cccc3c2OC(=O)C(Cl)Cl)cc1.[c-]1nccs1.[c-]1nccs1`, which growth is on record?
**A.** 52.3%

**Q.** How did the growth turn out when `COc1cc(C2CC(c3cccc(Nc4ccnc5cc(Cl)ccc45)c3)=NN2c2ccccc2)cc(OC)c1OC` (centres undefined) was run?
**A.** 45%

**Q.** With `CCCCCCCCCCCCCCCc1cc(O)ccc1[N+](=O)[O-]` as the compound, how does the growth read?
**A.** 91.9%

**Q.** `Nc1nc2c(c3ncccc13)C(c1ccccc1)Cc1ncccc1-2` (centres undefined) was tested. Which growth did it give?
**A.** 84.4%

**Q.** `O=C1/C(=C\c2cccn2C(=O)c2ccccc2)c2ccccc2N1c1c(Cl)cccc1Cl` was tested. Which growth did it give?
**A.** 79%

**Q.** For `Cc1ccc(C2CC(c3cccs3)=NN2c2ccc(S(N)(=O)=O)cc2)s1` (centres undefined), which growth is on record?
**A.** 91.9%

**Q.** `Nc1nc(N)c2c(n1)NC(c1sc(Cl)nc1Cl)CC(c1ccccc1)=N2` (centres undefined) was tested. Which growth did it give?
**A.** 61.5%

**Q.** Which growth does the source give for `C=CCn1c(C)nc2cc(Nc3nc(N4CCCC4)nc4nc[nH]c34)ccc21` here?
**A.** 17.8%

**Q.** With `CCSc1ccc([C@@H]2[C@@H](O)C(=O)N2c2cc(OC)c(OC)c(OC)c2)cc1` as the compound, how does the growth read?
**A.** 32.7%

**Q.** `Cc1cc(C)c2c(n1)sc1c(Nc3ccc(OCc4ccccc4)cc3)ncnc12` was tested. Which growth did it give?
**A.** 106%

**Q.** Which growth does the source give for `CCN(CC)C(Cl)=Nc1ccc(Cl)cc1` here?
**A.** 98.5%

**Q.** Which growth does the source give for `Cc1nc2ccc(Nc3nc(N4CCOCC4)nc(N4CCN(C)CC4)n3)cc2n1Cc1ccccc1` here?
**A.** 94.7%

**Q.** For `CC(=O)c1c(C)nc(-c2cc(C)cc(Cl)c2)nc1-c1cccc(Oc2ccccc2)c1`, which growth is on record?
**A.** 99.6%

**Q.** `N#Cc1c(N)n(C2OC(CO)C(O)C2O)c2ncnc(N)c12` (centres undefined) was tested. Which growth did it give?
**A.** 8.86% (active)

**Q.** For `CCOC(=O)C1=C(C)NC(SCc2nnc(-c3ccc(Cl)cc3)o2)=NC1c1ccc(Cl)cc1` (centres undefined), which growth is on record?
**A.** 64.1%

**Q.** `Cc1cc(C)c2c(NC(=O)Nc3ccc(Cl)c(Cl)c3)n[nH]c2n1` was tested. Which growth did it give?
**A.** 109%

**Q.** With `Brc1ccccc1Cn1c(-c2cncs2)nc2ccccc21` as the compound, how does the growth read?
**A.** 72.8%

**Q.** How did the growth turn out when `CC(C)(C)c1ccc(Cn2c(-c3nonc3N)nc3ccccc32)cc1` was run?
**A.** 77.3%

**Q.** `COc1ccc(Nc2ncnc3c2sc2nc(C)cc(C)c23)cc1` was tested. Which growth did it give?
**A.** 97.2%

**Q.** How did the growth turn out when `CCCc1n(Cc2ccc3ccccc3n2)cc[n+]1Cc1ccc2ccccc2n1` was run?
**A.** 98.1%

**Q.** `O=c1[nH]cnc2nc[nH]c12` was tested. Which growth did it give?
**A.** 103%

**Q.** For `CCOc1cccc(/C=N/NC(=O)c2ccc(Nc3ccnc(C(F)(F)F)c3)cc2)c1O`, which growth is on record?
**A.** 3.84% (active)

**Q.** How did the growth turn out when `CN(C)CCOc1nc2c3ccncc3cc(-c3cccc(Cl)c3)c2c2cnccc12` was run?
**A.** 14.5%
